In PubChem BioAssay (Tox21):
Records with an inconclusive call do not appear. Activity calls are given as the source filed them. Unless noted, calls come from the whole dose curve.

Key:
[1] = qHTS assay to identify small molecule agonists of the NFkB signaling pathway (AID 1159509; active = well fitted curve in the direction sought with a large enough effect in the signal ratio in the repeat runs, not every such curve was filed as active; the % refers to the signal ratio; note: series mostly up to about 61 µM; % is set by controls: 0 for no effect and ±100 for the full control effect)
Method in brief: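 ME-180 NFkB-bla, 2,000 cells/well, overnight plating; cpd pinned in DMSO, 5 h 37 C; B/G FRET substrate 1.5 h RT; ex 405, em 460/530 nm.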

[2] = qHTS assay to identify small molecule agonists of the NFkB signaling pathway - cell viability counter screen (AID 1159515); note: series mostly up to about 61 µM; % is set by controls: 0 for no effect and ±100 for the full control effect; nearly all actives have a fitted effect of over 55% in size
Method in brief: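 NFkB-bla ME-180 cells, 2,000/well, were plated overnight at 37 C, 5% CO2, then exposed to compounds in DMSO for 5 hr. After the bla FRET read, CellTiter-Glo was added to the same wells; luminescence was read after 30 min at room temperature.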

[3] = qHTS assay to identify small molecule agonists of the endoplasmic reticulum stress response signaling pathway (AID 1159516; active = well fitted activation curve with a large enough effect in the signal ratio in the repeat runs, not every such curve was filed as active; the % refers to the signal ratio; note: % is set by controls: 0 for no effect and ±100 for the full control effect)
Method in brief: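 CellSensor ESRE-bla HeLa cells, carrying a beta-lactamase reporter driven by the ER stress response element, were plated overnight and exposed to compounds for 5 hr at 37 C. Reporter activity was read as FRET substrate fluorescence after 2 hr at room temperature.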

[4] = qHTS assay to identify small molecule agonists of the endoplasmic reticulum stress response signaling pathway - cell viability counter screen (AID 1159517); note: series mostly up to about 61 µM; % is set by controls: 0 for no effect and ±100 for the full control effect; nearly all actives have a fitted effect of over 50% in size
Method in brief: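 CellTiter-Glo was added to wells already read for beta-lactamase FRET, and luminescence was recorded 30 min later. Cells: ESRE-bla HeLa, 1,500 per well, compound exposure 5 hr at 37 C.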

[5] = qHTS assay to identify small molecule antagonists of the retinoid-related orphan receptor gamma (ROR-gamma) signaling pathway - cell viability counter screen (AID 1159520; active = well fitted curve in the direction sought with a large enough effect in the repeat runs; an effect the other way counts as inactive or inconclusive; note: % is set by controls: 0 for no effect and ±100 for the full control effect; nearly all actives have a fitted effect of over 50% in size)
Method in brief: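 Tet-on ROR gamma CHO cells (1,000/well) were plated 4 hr, given compounds in DMSO for 2 hr at 37 C, then induced with 1 uM final doxycycline for 16 hr. Viability was read as ATP by CellTiter-Glo luminescence after 30 min.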

[6] = biological target: Nuclear receptor ROR-gamma (Homo sapiens) (UniProt P51449); assay: qHTS assay to identify small molecule antagonists of the retinoid-related orphan receptor gamma (ROR-gamma) signaling pathway (AID 1159521; active = well fitted curve in the direction sought with a large enough effect in the repeat runs; an effect the other way counts as inactive or inconclusive;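 note: CHO cells with doxycycline inducible ROR-gamma driving an RORE luciferase reporter; top concentration of the series differs between compounds; % is set by controls: 0 for no effect and ±100 for the full control effect; nearly all actives have a fitted effect of over 50% in size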)
Method in brief: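 Luminescence readout (ONE-Glo, 30 min RT) after 16 h doxycycline induction; loss of signal scored as antagonism. CHO cells with TET-inducible RORγ and RORE-LUC reporter; compounds added 2 h before 1 uM final doxycycline.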

[7] = qHTS assay to identify small molecule agonists of the AP-1 signaling pathway - cell viability counter screen (AID 1159525); note: nearly all actives have a fitted effect of over 55% in size
Method in brief: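 ME-180 AP-1-bla, 2500 cells/well, Opti-MEM + 0.5% dialyzed FBS; overnight 37 °C; cpd 15-pt titration, 5 h 37 °C; CellTiter-Glo 30 min RT; luminescence read; normalised to TOAB and DMSO controls.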

[8] = qHTS assay to identify small molecule agonists of the AP-1 signaling pathway (AID 1159526); note: % is set by controls: 0 for no effect and ±100 for the full control effect
[9] = qHTS assay to identify small molecule agonists of the vitamin D receptor (VDR) signaling pathway - cell viability counter screen (AID 743224; active = well fitted curve in the direction sought with a large enough effect in the repeat runs; an effect the other way counts as inactive or inconclusive; note: series mostly up to about 63 µM; % is set by controls: 0 for no effect and ±100 for the full control effect; nearly all actives have a fitted effect of over 50% in size)
Method in brief: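 VDR-bla cells were preincubated 4 h at 37C/5% CO2, then exposed to compounds for 16 h. After the 2 h room-temperature bla FRET read, CellTiter-Glo was added to the same wells and luminescence read after 30 min.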

[10] = qHTS assay to identify small molecule antagonists of the vitamin D receptor (VDR) signaling pathway - cell viability counter screen (AID 743225; active = well fitted curve in the direction sought with a large enough effect in the repeat runs; an effect the other way counts as inactive or inconclusive)
Method in brief: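 Viability counter screen run in the same wells as the beta-lactamase reporter assay: HEK 293T VDR-UAS-bla cells, 16 h compound exposure at 37C with 3 nM (final) 1-alpha,25-dihydroxyvitamin D3. CellTiter-Glo luminescence, 30 min, room temperature.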

OCC(O)CN1CCN(c2ccccc2)CC1 (centres undefined)
inactive: outcome [1] | outcome [2] | outcome [3] | outcome [4] | outcome [5] | outcome [6] | outcome [7] | outcome [8]

CNCCS(=O)(=O)O
inactive: outcome [9] | outcome [10] | outcome [1] | outcome [2] | outcome [3] | outcome [4] | outcome [5] | outcome [6] | outcome [7] | outcome [8]

CCCSSCCC
inactive: outcome [9] | outcome [10] | outcome [1] | outcome [2] | outcome [3] | outcome [4] | outcome [5] | outcome [6] | outcome [7] | outcome [8]

CC(S)C(C)S (centres undefined)
inactive: outcome [9] | outcome [1] | outcome [2] | outcome [3] | outcome [4] | outcome [5] | outcome [6] | outcome [7] | outcome [8]

CCC(=O)c1c(O)cc(O)cc1O
inactive: outcome [9] | outcome [10] | outcome [1] | outcome [2] | outcome [3] | outcome [4] | outcome [5] | outcome [6] | outcome [7] | outcome [8]

C/C(CC(C)C)=N\O
inactive: outcome [9] | outcome [10] | outcome [1] | outcome [2] | outcome [3] | outcome [4] | outcome [5] | outcome [6] | outcome [7] | outcome [8]

C=CC(=O)OCC1CCCO1 (centres undefined)
inactive: outcome [9] | outcome [10] | outcome [1] | outcome [2] | outcome [3] | outcome [4] | outcome [5] | outcome [6] | outcome [7] | outcome [8]

CC(CO)(CO)CO
inactive: outcome [9] | outcome [10] | outcome [1] | outcome [2] | outcome [3] | outcome [4] | outcome [5] | outcome [6] | outcome [7] | outcome [8]

Cc1ncc([N+](=O)[O-])n1CC(C)O (centres undefined)
inactive: outcome [9] | outcome [10] | outcome [1] | outcome [2] | outcome [3] | outcome [4] | outcome [5] | outcome [6] | outcome [7] | outcome [8]

CC(C)OC(=O)CCC(=O)OC(C)C
inactive: outcome [9] | outcome [10] | outcome [1] | outcome [2] | outcome [3] | outcome [4] | outcome [5] | outcome [6] | outcome [7] | outcome [8]

C=Cc1ccc(C(C)(C)C)cc1
inactive: outcome [9] | outcome [10] | outcome [1] | outcome [2] | outcome [3] | outcome [4] | outcome [5] | outcome [6] | outcome [7] | outcome [8]

CC1c2ccccc2CN1NC(=O)c1ccc(Cl)c(S(N)(=O)=O)c1 (centres undefined)
inactive: outcome [9] | outcome [10] | outcome [1] | outcome [2] | outcome [3] | outcome [4] | outcome [5] | outcome [6] | outcome [7] | outcome [8]

[O]=[Mo](=[O])=[O]
inactive: outcome [10] | outcome [1] | outcome [2] | outcome [3] | outcome [4] | activity, negative = cytotoxicity [5] 11.6% [at 19 µM] | activity change, negative = inhibition [6] 4.36% [at 19 µM] | viability change, negative = cytotoxic [7] -2.83% [at 15.8 µM] | activation [8] -20.6% [at 15.8 µM]

N[C@@H](Cc1ccc(O)cc1)C(=O)O
inactive: activity change, negative = cytotoxicity [9] 18.1% [at 13.2 µM] | viability change, negative = cytotoxic [10] 7.41% [at 6.95 µM] | activation [1] -0.279% [at 6.95 µM] | activity, negative = cytotoxic [2] 9.74% [at 6.95 µM] | activation [3] -0.0263% [at 6.95 µM] | activity change, negative = cytotoxicity [4] 2.71% [at 6.95 µM] | activity, negative = cytotoxicity [5] 1.78% [at 8.39 µM] | activity change, negative = inhibition [6] 1.55% [at 8.39 µM] | viability change, negative = cytotoxic [7] 1.17% [at 6.97 µM] | activation [8] -1.16% [at 6.97 µM]

CC(=O)O[Si](C)(OC(C)=O)OC(C)=O
inactive: outcome [9] | outcome [10] | outcome [1] | outcome [2] | outcome [3] | outcome [4] | outcome [5] | outcome [6] | outcome [7] | outcome [8]

CCCCCC(C)O (centres undefined)
inactive: outcome [9] | outcome [10] | outcome [1] | outcome [2] | outcome [3] | outcome [4] | outcome [5] | outcome [6] | outcome [7] | outcome [8]

OC1(c2ccc(Cl)cc2)CCNCC1
inactive: outcome [9] | outcome [10] | outcome [1] | outcome [2] | outcome [3] | outcome [4] | outcome [5] | outcome [6] | outcome [7] | outcome [8]

O=[N+]([O-])c1c(Cl)cc(Cl)cc1Cl
inactive: outcome [10] | outcome [1] | outcome [2] | outcome [3] | outcome [4] | outcome [5] | outcome [6] | outcome [7] | outcome [8]

CC(=O)c1cc(C)oc1C
inactive: outcome [10] | outcome [1] | outcome [2] | outcome [3] | outcome [4] | outcome [5] | outcome [6] | outcome [7] | outcome [8]

Cn1nnc2c(C(N)=O)ncn2c1=O
inactive: outcome [9] | outcome [10] | outcome [1] | outcome [2] | outcome [3] | outcome [4] | outcome [5] | outcome [6] | outcome [7] | outcome [8]

CCCCC1CCC(O)CC1 (centres undefined)
inactive: outcome [9] | outcome [10] | outcome [1] | outcome [2] | outcome [3] | outcome [4] | outcome [5] | outcome [6] | outcome [7] | outcome [8]

Cc1cc(-c2ccccc2)nnc1NCCN1CCOCC1
inactive: outcome [9] | outcome [10] | outcome [1] | outcome [2] | outcome [3] | outcome [4] | outcome [5] | outcome [6] | outcome [7] | outcome [8]

CC1CCc2c(N3CCC(O)CC3)c(F)cc3c(=O)c(C(=O)O)cn1c23 (centres undefined)
inactive: outcome [9] | outcome [10] | outcome [1] | outcome [2] | outcome [3] | outcome [4] | outcome [5] | outcome [6] | outcome [7] | outcome [8]

C=C(C)[C@@H]1CC=C(C)C(=O)C1
inactive: outcome [9] | outcome [10] | outcome [1] | outcome [2] | outcome [3] | outcome [4] | outcome [5] | outcome [6] | outcome [7] | outcome [8]
